Reference: PubChem BioAssay (NCI)
Compounds without any hit were thinned out: in the full panel of roughly 83,000, 20% have a hit.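 Method: cells in 96-well plates; compound added at one concentration; 48 h incubation; percent growth measured; values under 10 scored active.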 Calls of active or inactive are those of the source.

How the values were obtained:
Assay in all cases: NCI-60 one-dose screen, 48 h (100 = growth as untreated, 0 = no growth, -100 = all killed)
Conditions in all cases: 10 µM
NCI-H23 lung = system: NCI-H23 lung
NCI-H226 lung = system: NCI-H226 lung
NCI-H322M lung = system: NCI-H322M lung
HOP-62 NSCLC = system: HOP-62 NSCLC
NCI-H460 lung = system: NCI-H460 lung
NCI-H522 lung = system: NCI-H522 lung
A549/ATCC NSCLC = system: A549/ATCC NSCLC
786-0 renal = system: 786-0 renal
COLO 205 colon = system: COLO 205 colon
DU-145 prostate = system: DU-145 prostate

Measured: growth

O=S(=O)(NCCNc1nccc(-c2c(-c3ccc(F)cc3)nc3sccn23)n1)c1ccc2ccccc2c1
inactive: NCI-H23 lung 90.8% | NCI-H226 lung 92.7% | NCI-H322M lung 73% | HOP-62 NSCLC 88.5% | NCI-H460 lung 55% | NCI-H522 lung 75.5% | A549/ATCC NSCLC 43.8% | 786-0 renal 89.4% | COLO 205 colon 57.4% | DU-145 prostate 78.8%

COc1ccc(-c2nc3sc(-c4ccccc4)c(-c4ccccc4)n3c2/C=C/C(=O)c2ccccn2)cc1
inactive: NCI-H23 lung 97.4% | NCI-H226 lung 84% | NCI-H322M lung 112% | HOP-62 NSCLC 134% | NCI-H460 lung 87% | A549/ATCC NSCLC 87.7% | 786-0 renal 98.7% | COLO 205 colon 76.4% | DU-145 prostate 96.7%
active: NCI-H522 lung 6.21%

Nc1ncnc2[nH]c(=O)[nH]c12
inactive: NCI-H23 lung 103% | NCI-H226 lung 87.7% | NCI-H322M lung 103% | HOP-62 NSCLC 97.9% | NCI-H460 lung 95.5% | NCI-H522 lung 105% | A549/ATCC NSCLC 118% | 786-0 renal 102% | COLO 205 colon 132% | DU-145 prostate 99.5%

CN1CCC2(CC1)NC(=O)c1c(c3ccc(Cl)c(Cl)c3n1C)C2C#N (stereo not given)
inactive: NCI-H23 lung 76.6% | NCI-H226 lung 53.8% | NCI-H322M lung 85.6% | HOP-62 NSCLC 58% | NCI-H460 lung 49% | NCI-H522 lung 76.3% | A549/ATCC NSCLC 63.7% | 786-0 renal 68.7% | COLO 205 colon 58% | DU-145 prostate 92.4%

O=[N+]([O-])c1ccc(Oc2cccnc2)c([N+](=O)[O-])c1
inactive: NCI-H23 lung 96.5% | NCI-H226 lung 89.7% | NCI-H322M lung 94.8% | HOP-62 NSCLC 104% | NCI-H460 lung 109% | NCI-H522 lung 36.3% | A549/ATCC NSCLC 102% | 786-0 renal 93.2% | COLO 205 colon 55.5% | DU-145 prostate 86.2%

COc1cc(CNCCCCCCN2C(=O)c3cccc4cccc(c34)C2=O)ccc1O
inactive: NCI-H23 lung 84% | NCI-H226 lung 96.4% | NCI-H322M lung 67.3% | HOP-62 NSCLC 70.3% | NCI-H460 lung 78.1% | NCI-H522 lung 60.9% | A549/ATCC NSCLC 64.3% | 786-0 renal 58.3% | COLO 205 colon 45.8% | DU-145 prostate 80.9%

COc1ccc(S(=O)(=O)Nc2c(/C=C\c3cc(OC)c(OC)c(OC)c3)ccc(OC)c2O)cc1
active: NCI-H460 lung 6.2% | NCI-H522 lung -47.6% | 786-0 renal 9.56% | COLO 205 colon 3.21% | DU-145 prostate -16.7%
inactive: NCI-H23 lung 33.1% | NCI-H226 lung 12.9% | NCI-H322M lung 40.5% | HOP-62 NSCLC 49.1% | A549/ATCC NSCLC 15.6%

O=C1/C(=C\c2ccc(Cl)cc2)CN(C(=O)c2ccccc2)C/C1=C\c1ccc(Cl)cc1
active: 786-0 renal 7.43%
inactive: NCI-H23 lung 58.2% | NCI-H226 lung 10% | NCI-H322M lung 74.5% | HOP-62 NSCLC 23.2% | NCI-H460 lung 68.3% | NCI-H522 lung 40.6% | A549/ATCC NSCLC 22.2% | COLO 205 colon 32.9% | DU-145 prostate 24.9%

O=C1/C(=C\c2ccc(Br)cc2)CN(C(=O)c2ccccc2F)C/C1=C\c1ccc(Br)cc1
active: NCI-H226 lung -30.3% | HOP-62 NSCLC -7.85% | NCI-H522 lung -1.44% | A549/ATCC NSCLC 2.51% | 786-0 renal -52.4% | COLO 205 colon 5.27% | DU-145 prostate 6.51%
inactive: NCI-H23 lung 23.5% | NCI-H322M lung 60.7% | NCI-H460 lung 43.3%

CCCCC(CCCCCC(CCCC)NCc1ccc2c(c1)OCO2)NCc1ccc2c(c1)OCO2 (stereo not given)
active: NCI-H23 lung -98.5% | NCI-H226 lung -77.9% | NCI-H322M lung -91.6% | HOP-62 NSCLC -98.9% | NCI-H460 lung -98.4% | NCI-H522 lung -91.2% | A549/ATCC NSCLC -99.2% | 786-0 renal -100% | COLO 205 colon -97.5% | DU-145 prostate -100%

COc1ccc(S(=O)(=O)NCCCNc2nccc(-c3c(-c4ccc(F)cc4)nc4sccn34)n2)cc1
inactive: NCI-H23 lung 74.8% | NCI-H226 lung 68.9% | NCI-H322M lung 52.7% | HOP-62 NSCLC 79.7% | NCI-H460 lung 36.3% | NCI-H522 lung 59.3% | A549/ATCC NSCLC 32% | 786-0 renal 72.4% | COLO 205 colon 26.9% | DU-145 prostate 58.8%

CCC(=O)N1C/C(=C/c2ccc(Br)cc2)C(=O)/C(=C/c2ccc(Br)cc2)C1
active: NCI-H23 lung -46.2% | NCI-H226 lung -62.8% | NCI-H322M lung -27.2% | HOP-62 NSCLC -67.4% | NCI-H460 lung -46.8% | NCI-H522 lung -79.6% | A549/ATCC NSCLC -27.2% | 786-0 renal -77.3% | COLO 205 colon -93.1% | DU-145 prostate -65.4%

COc1ccccc1CNCCN1C(=O)c2ccc3c4c(ccc(c24)C1=O)C(=O)N(CCNCc1ccccc1OC)C3=O
active: NCI-H23 lung -70.5% | NCI-H226 lung -74.7% | NCI-H322M lung -65.4% | HOP-62 NSCLC -79.8% | NCI-H460 lung -91.3% | NCI-H522 lung -83.4% | A549/ATCC NSCLC -93% | 786-0 renal -82.4% | COLO 205 colon -97.5% | DU-145 prostate -100%
